IL1B secr inh – inflammasome signaling inhibition, IL-1 beta readout; THP-1 LPS/ATP IL-1B secretion, AlphaLISA, 16 h; hits give low values; activity change, % at 57.5 µM; 360,000 compounds, 4.7% hits; in the data active means activity change below about -50%; inconclusive means mostly about -30% to -49%
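THP-1 cells pretreated 1 hr with compounds (up to 57.5 uM final), then stimulated with LPS (250 ng/mL final) plus ATP (1.25 mM final); secreted IL-1B measured by AlphaLISA after 16 hr, decreased signal indicating inhibition.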
HT1080-NT tox – kills 2HG-producing HT-1080-NT fibrosarcoma cells. 360,000 compounds, 1.6% hits. Potency, µM (series often up to 46.1 µM), inactives show top-dose activity, negative = less viability, hits mostly cytotoxic. HT-1080-NT fibrosarcoma viability, CellTiter-Glo ATP luminescence, 48 h;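 further: NT is the 2HG producing partner of a matched IDH1 knockdown line; potency means the concentration at half of the fitted maximal effect; 0% = DMSO-treated cells and -100% = media-only wells without cells; nearly all actives have a fitted effect of over 55% in size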
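HT-1080-NT fibrosarcoma cells (2HG-overproducing), 750 cells/well in RPMI with 5% FBS, dosed after 2 h and incubated 48 h at 37C. CellTiter-Glo luminescence normalized to DMSO and no-cell wells; concentration-response curves fitted and classed.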
DT40 TDP1 CPT – DT40-hTDP1 cell growth loss with CPT; chicken DT40 Tdp1-/-;hTDP1 cells + 20 nM CPT, ATP luminescence, 48 h; Potency, µM (series often up to 46.2 µM), for the others: at the highest dose activity change, negative = growth inhibition, most hits filed as inhibitors; AID 686979; 420,000 compounds, 12% hits; further: potency means the concentration at half of the fitted maximal effect; nearly all actives have a fitted effect of over 55% in size
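Cell growth measured by CellTiter-Glo luminescence after a minimum 48 h, 37 C compound exposure with 20 nM CPT in Tdp1-knockout DT40 cells stably expressing hTDP1, seeded 400/well; qHTS titration format.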
HT1080 IDH1KD tx – kills HT-1080 cells with IDH1 knockdown; HT-1080 IDH1 knockdown viability, ATP luminescence, 48 h; Potency, µM (series often up to 46.1 µM), for the others: at the highest dose activity, negative = toxicity, most hits filed as cytotoxic; AID 686971; 360,000 compounds, 2% hits;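 further: potency means the concentration at half of the fitted maximal effect; 0% = DMSO wells and -100% = cell-free medium wells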
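Luminescent ATP read-out (CellTiter-Glo, 10 min at room temperature) after 48 h compound exposure at 37 °C gave viability of IDH1-knockdown HT-1080 cells. Activity was normalised to DMSO and cell-free wells, then fitted as concentration-response curves.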
DT40 TDP1 no CPT – qHTS for Inhibitors of human tyrosyl-DNA phosphodiesterase 1 (TDP1): qHTS in cells in absence of CPT; DT40 Tdp1-/- hTDP1 cells, no CPT, ATP luminescence, 48 h; Potency, µM (titrated, usually from 46.2 µM), inactives show at the highest dose activity change, negative = growth inhibition, actives largely listed as inhibitors; 420,000 compounds, 15% hits; further: potency means the concentration at half of the fitted maximal effect; nearly all actives have a fitted effect of over 55% in size
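Luminescent ATP content (CellTiter-Glo) served as the growth readout. Knockout chicken DT40 cells expressing human TDP1 were exposed to compounds without camptothecin for a minimum 48 hr at 37 °C.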
An asterisk follows results filed as active; u = inconclusive; x = no result shown; [ ] = dose if it differs, or a comment. In the library only some 19% were active in any assay of this set; here they are far more common. Unless noted, the call rests on the fitted dose curve; in most records, active means well fitted curve in the direction sought with a large enough effect; inconclusive means small, poorly fitted or top-dose-only effect, or another doubt; inactive means no such curve, though single readings can be large; an effect the other way counts as inactive or inconclusive. Unless noted, on the % scale 0 is the no-effect control and ±100 the full control effect.

SMILES	IL1B secr inh	HT1080-NT tox	DT40 TDP1 CPT	HT1080 IDH1KD tx	DT40 TDP1 no CPT
CCOc1cccc(C2c3[nH]c4ccccc4c3CCN2C(=O)CSCc2ccc(F)cc2)c1 (stereo unspecified)	x	x	18µM*	x	26µM*
CCC(OC(=O)CCc1nc2ccccc2[nH]c1=O)C(=O)c1ccccc1 (stereo unspecified)	7	2%	u	-2%	u
CCCCn1c(=O)[nH]c(=O)c2c1nc(-c1ccsc1)n2Cc1ccccc1	-21	u	u	-29%	29µM*
O=[N+]([O-])c1c(NCc2ccco2)ccc2nonc12	x	7%	12%	4%	-20%
Cc1ccc(-n2c(=O)c3c(cnn3C)n(CC(=O)Nc3c(C)cccc3C)c2=O)cc1	x	x	-10%	x	-10%
COCCNC(=O)c1cc2n(n1)CCCN(Cc1ccc(C)cc1)C2=O	x	x	-16%	x	-4%
Cc1cccc(C)c1NC(=O)C1(C)CN(S(C)(=O)=O)CC(=O)N1Cc1ccco1 (stereo unspecified)	1	4%	u	23%	10%
Cc1ccc(-c2nnc(CSc3nc4cc5c(cc4cc3C)OCO5)o2)cc1	-4	4%	u	29%	21µM*
Cc1cccc(CSc2ncc(Cl)c(C(=O)Nc3nnc(C)s3)n2)c1	x	x	-15%	x	-14%
O=C(CCS(=O)(=O)c1ccccc1)NNC(=O)CSc1ccccc1F	7	3%	-3%	0%	14%
Cn1cnc(S(=O)(=O)N2CCCCC2c2cc(C(=O)Nc3ccc(F)c(Cl)c3)no2)c1 (stereo unspecified)	-7	-12%	u	-19%	u
Cc1ccc(CN2C[C@@H](Sc3nc(C)cc(C)n3)C[C@H]2C(=O)N2CCN(c3ccccc3F)CC2)cc1	x	x	-11%[9.04 µM]	x	u
COc1ccc(NC(=O)CSC2=Nc3ccccc3C3=NC(CCC(=O)NC4CCCCC4)C(=O)N23)cc1 (stereo unspecified)	x	x	u	x	-26%
CCOC(=O)c1c(NC(=O)CN2C(=O)NC3(CCCC3)C2=O)sc(C)c1CC	-57*	-10%	u	-14%	u
CC(=O)Nc1ccc(-c2ccnc3c2CC(C)(C(=O)NCCC(F)(F)F)O3)cc1 (stereo unspecified)	14	-16%	u	-28%	u
Nc1nc(SCC(=O)Nc2cc(Cl)c(Cl)cc2Cl)n[nH]1	-52*	12%	-21%	10%	u
COc1ccccc1CNC(=O)COc1cc2c(c3oc(=O)cc(C)c13)CCC(C)(C)O2	-61*	-1%	23µM*	-14%	23µM*
Cc1ccc(Cl)cc1N1CCN(Cc2nnnn2C2CCCCC2)CC1	-22	8%	-21%	4%	-27%
CCOc1ccc(CN(C(=O)c2cc(=O)c3cc(C)cc(C)c3o2)C2CCS(=O)(=O)C2)cc1 (stereo unspecified)	-7	-11%	u	-6%	u
COc1ccc(CN2COc3ccc4c(oc(=O)c5ccccc54)c3C2)cc1OC	x	x	-15%	x	-8%
O=C(NNc1ccccc1)/C(=C\c1cccnc1)NC(=O)c1ccccc1	-5	-15%	-17%	-23%	-11%
O=c1oc2ccccc2c(O)c1/C=C1\C=Nc2ccccc21	-108*	u	8.2µM*	26µM*	7.3µM*
Cc1cccc(-n2c(=O)c3c(c4cc(C)ccc4n3C)n(Cc3ccccc3F)c2=O)c1	x	x	-14%	x	u
CCCCNC(=O)[C@@H]1CC=C[C@@H]2CCN(Cc3ccccc3)C(=O)[C@@H]21	x	x	-64%	x	-62%
COCCCNc1ccn2nc(-c3ccc(OCCN4CCOCC4)cc3)cc2n1	-23	15%	u	21%	12µM*
CCc1ccc(OCC(=O)NNCC(=O)Nc2ccc(OC)cc2)cc1	-9	-2%	-28%	-1%	u
CC(C)c1ccc(NC(=O)Nc2nc(C(C)N)cs2)cc1 (stereo unspecified)	u	u	15µM*	21µM*	15µM*

From PubChem
